PLC-beta3 inh – inhibitors of human phospholipase C beta3; Q01970; Purified PLC-beta3, fluorogenic substrate, fluorescence; inhibition, % at 12.2 µM; actives 0.18% (n = 370,000);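 note: 0% = median of compound wells on plate and 100% = full blocker control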
PLC-gamma1 inh – inhibitors of human phospholipase C gamma1; AID 720700; actives 0.84% (n = 370,000); purified PLC-gamma1, fluorogenic substrate, fluorescence; inhibition, % at 12.2 µM; in the data active = inhibition above about 9.5%
bovine MsrA act – bovine methionine sulfoxide reductase A activation; AID 602163; purified bovine MsrA, absorbance read-out; actives 0.3% (n = 360,000); activation, % at 10.6 µM; in the data active = activation above about 7.5%;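 note: 0% = vehicle and 100% = reference activator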
MsrA inhibitor – inhibitors of bovine MsrA | purified bovine MsrA, absorbance read-out | inhibition, % at 15.5 µM | actives 0.75% (n = 360,000) | AID 651718; in the data active = inhibition above about 4.5%;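 note: 0% = vehicle wells with enzyme and 100% = reference inhibitor wells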
MsrA inh confirm – confirmation of bovine MsrA inhibitors; shares compounds with MsrA inhibitor; purified bovine MsrA, absorbance read-out; inhibition, % at 15.5 µM; actives 41% (n = 2,300); AID 651822; in the data active = inhibition above about 4.5%;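 note: coupled to thioredoxin reductase with NADPH and selenocystamine and DMSO as substrate; 0% = vehicle only and 100% = full effect of reference inhibitor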
PLCg1 ctr – inhibits human PLC-gamma1 in PLC-beta3 counter-screen. purified PLC-gamma1, fluorogenic substrate, fluorescence. AID 743258. actives 3.1% (n = 3,300). inhibition, % at 12.3 µM. shares compounds with PLC-gamma1 inh; in the data active = inhibition above about 9.5%
PLCb3 confirm – confirmation of human PLC-beta3 inhibitors; shares compounds with PLC-gamma1 inh; inhibition, % at 12.3 µM; purified PLC-beta3, fluorogenic substrate fluorescence; actives 1% (n = 3,300)
Numbers without * were called inactive. Most compounds without a hit are left out; they make up all but 1.9% or so of the library. Cut-off read from the data, not from the text of the source, unless noted: active = inhibition above about 11%; inactive = the rest.

How did COC(=O)N1C[C@H](OCCCOCc2ccccc2)[C@H]2C[C@@H]1c1ccccc1O2 do in these assays?
PLC-beta3 inh: 1; PLC-gamma1 inh: 1; MsrA inhibitor: -1

How did CCOC(=O)/C(C#N)=C1/C=CN(C)C=N1 do in these assays?
PLC-beta3 inh: 8; PLC-gamma1 inh: 10*; bovine MsrA act: -7; MsrA inhibitor: 7.4*; MsrA inh confirm: 5.7*; PLCg1 ctr: 14*; PLCb3 confirm: 9

What do the screens show for `CCOC(=O)/C(C#N)=C1/C=CN(c2ccccc2)C=N1`?
PLC-beta3 inh: 6; PLC-gamma1 inh: 11*; bovine MsrA act: -8; MsrA inhibitor: 5.6*; MsrA inh confirm: 6.0*; PLCg1 ctr: 7; PLCb3 confirm: 7

What do the screens show for `CCCNC(=S)N(Cc1ccccc1)Cc1nc2ccccc2c(=O)[nH]1`?
PLC-beta3 inh: -9; PLC-gamma1 inh: 20*; bovine MsrA act: -7; MsrA inhibitor: 47*; MsrA inh confirm: -1; PLCg1 ctr: -44; PLCb3 confirm: -34

What do the screens show for `N=C(N)Sc1nc(N2CCCCC2)nc(N2CCCCC2)n1`?
PLC-beta3 inh: 1; PLC-gamma1 inh: 1; bovine MsrA act: -5; MsrA inhibitor: -1

Results for Cc1c(NC(=S)N/N=C/C=C/c2ccc([N+](=O)[O-])cc2)c(=O)n(-c2ccccc2)n1C ?
PLC-beta3 inh: 4; PLC-gamma1 inh: 12*; bovine MsrA act: -3; MsrA inhibitor: 9.8*; MsrA inh confirm: 4.9*; PLCg1 ctr: 11*; PLCb3 confirm: 5

What do the screens show for `COc1ccc(N=Cc2c(C)[nH][nH]c2=O)cc1`?
PLC-beta3 inh: 8; PLC-gamma1 inh: 9.9*; bovine MsrA act: -5; MsrA inhibitor: 5.4*; MsrA inh confirm: 3; PLCg1 ctr: 1; PLCb3 confirm: 1

What do the screens show for `COc1ccc(C(=O)c2sc3nc(-c4ccccc4)ccc3c2N)cc1`?
bovine MsrA act: -1

What do the screens show for `NS(=O)(=O)c1ccc(N/N=C/c2ccc(O)cc2O)c([N+](=O)[O-])c1`?
PLC-beta3 inh: 3; PLC-gamma1 inh: 10*; bovine MsrA act: -6; MsrA inhibitor: 6.2*; MsrA inh confirm: 3; PLCg1 ctr: 12*; PLCb3 confirm: 13*

How did CCOC(=O)/C(C#N)=C1/C=CN(c2ccc(C)cc2)C=N1 do in these assays?
PLC-beta3 inh: 12*; PLC-gamma1 inh: 13*; bovine MsrA act: -6; MsrA inhibitor: 6.6*; MsrA inh confirm: 5.2*; PLCg1 ctr: -5; PLCb3 confirm: 1

Results for COc1ccc2cc(C(=O)CS(=O)(=O)c3ccc(Cl)cc3)c(=O)oc2c1 ?
PLC-beta3 inh: 5; PLC-gamma1 inh: -5; MsrA inhibitor: 0

How did CC(=O)c1cnc2sccn2c1=O do in these assays?
PLC-beta3 inh: 11; PLC-gamma1 inh: 14*; bovine MsrA act: -2; MsrA inhibitor: 6.2*; MsrA inh confirm: 2; PLCg1 ctr: -5; PLCb3 confirm: -2

Results for N/C(=N\N=C\c1ccc2c(c1)OCO2)c1nonc1N ?
PLC-beta3 inh: 13*; PLC-gamma1 inh: 9.8*; bovine MsrA act: -7; MsrA inhibitor: 7.3*; MsrA inh confirm: 4; PLCg1 ctr: -6; PLCb3 confirm: 1

How did O=Cc1c(-c2ccc(F)cc2)nc2ccccn12 do in these assays?
PLC-beta3 inh: 1; PLC-gamma1 inh: 11*; bovine MsrA act: -1; MsrA inhibitor: 9.1*; MsrA inh confirm: 3; PLCg1 ctr: -6; PLCb3 confirm: 0

Results for O=C(COCc1ccccc1)N1CCC(Oc2cccnc2)CC1 ?
PLC-beta3 inh: 2; PLC-gamma1 inh: 0

What do the screens show for `CCc1nc2ccc(C(=O)N3CCN(C(C)=O)CC3)cn2c1N(C=O)Cc1ccc(OC)cc1`?
PLC-beta3 inh: -4; PLC-gamma1 inh: -1; bovine MsrA act: 3; MsrA inhibitor: 0

What do the screens show for `O=C1C(Cl)=C(NCCCO)C(=O)c2ccccc21`?
PLC-beta3 inh: 2; PLC-gamma1 inh: 0; bovine MsrA act: 0; MsrA inhibitor: 1

Results for COC(=O)C1=C(C)N(Cc2ccccc2C(F)(F)F)C(=NCc2cc(OC)c(OC)c(OC)c2)NC1c1cccc(Cl)c1 (stereo unspecified) ?
PLC-beta3 inh: -1; PLC-gamma1 inh: -1; MsrA inhibitor: -1

Assay outcomes as filed in PubChem.
